High-throughput results: PubChem, National Center for Advancing Translational Sciences (NCATS)
Shiga toxin inh: Shiga toxin inhibition; Vero cells, Shiga toxin protein synthesis inhibition reporter; inhibition, % at 38.7 µM; 9.2% of 290,000 active; AID 2315; in the data active = inhibition mostly above about 28%, no sharp cut-off; inactive = mostly below about 43%; also: 0% is about no effect
Pf growth 48h: inhibits P. falciparum growth in the first generation, 48 h; P. falciparum luciferase growth in erythrocytes, 48 h; Potency, µM (doses to about 28.7 µM), without a hit: at the top dose activity change, negative = inhibition, most hits filed as inhibitors; 5.9% of 310,000 active; AID 504832; also: potency is read from the fitted curve at half-maximal effect; % is scaled to controls: 0 for no effect and ±100 for the full control effect
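Luciferase-expressing P. falciparum in infected erythrocytes (2% hematocrit, 0.1% parasitemia final) in RPMI 1640/0.5% Albumax were exposed to compound for 48 hours at 37 C, 5% CO2; growth read as luminescence.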
NS1 inh: blocks influenza NS1 protein function; Potency, µM (series often up to 46.1 µM), inactives show at the top dose activity, positive = more growth; 0.4% of 270,000 active; calls by dose curve; also: potency is read from the fitted curve at half-maximal effect; actives are rising curves; nearly all actives have a fitted effect of over 50% in size
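Growth recovery, yeast-based: influenza A NS1 expressed in S. cerevisiae causes slow growth, and suppressors are detected by OD600. The parent strain without NS1 is used as positive control.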
Pf growth 96h: P. falciparum growth inhibition at 96 hour, primary screen for plastid delayed-death inhibitors; P. falciparum luciferase reporter growth, 96 h; Potency, µM (top dose mostly 28.7 µM), without a hit: top-dose activity change, negative = inhibition, most hits filed as inhibitors; 6.9% of 320,000 active; AID 504834; also: potency is read from the fitted curve at half-maximal effect; % is scaled to controls: 0 for no effect and ±100 for the full control effect
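P. falciparum expressing integrated firefly luciferase grown in erythrocytes (2% hematocrit, 0.05% parasitemia final) with compounds for 96 hours at 37 C, 5% CO2. Growth inhibition read as loss of luminescence after adding luciferase detection reagent.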
FBPA Giardia inh: inhibitors of Giardia lamblia fructose-1,6-bisphosphate aldolase | A8B2U2 | purified Giardia FBPA | Potency, µM (series often up to 59.6 µM), for inactives: top-dose activity, negative = inhibition, usual class: inhibitors | 0.71% of 290,000 active | AID 2451; also: potency is read from the fitted curve at half-maximal effect; % is scaled to controls: 0 for no effect and ±100 for the full control effect; nearly all actives have a fitted effect of over 55% in size
Target sequence (A8B2U2 whole entry, looked up): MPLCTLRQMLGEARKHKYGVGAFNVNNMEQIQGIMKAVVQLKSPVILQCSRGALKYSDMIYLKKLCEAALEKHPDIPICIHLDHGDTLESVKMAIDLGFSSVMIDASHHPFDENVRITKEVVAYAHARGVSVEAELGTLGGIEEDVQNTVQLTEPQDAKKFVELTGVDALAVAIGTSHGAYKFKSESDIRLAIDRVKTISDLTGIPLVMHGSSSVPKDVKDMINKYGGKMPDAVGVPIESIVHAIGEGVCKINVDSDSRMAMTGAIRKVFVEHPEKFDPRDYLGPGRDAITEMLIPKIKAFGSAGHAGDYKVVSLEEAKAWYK
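Giardia FBPA (40 nM reagent) was preincubated 10 min at RT with compound (up to 57.5 uM final), then substrate plus GAPDH/TPI/NAD/arsenate coupling system with diaphorase/resazurin was added; resorufin fluorescence (525/598 nm) was read after 20 min.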
Cycloheximide cs: counter-screen for Shiga toxin inhibitors: cycloheximide protein synthesis inhibition; AID 2314; max response, %; 12% of 300,000 active; cell reporter, cycloheximide protein synthesis inhibition counterscreen; in the data active = max response mostly above about 13%, no sharp cut-off; inactive = mostly below about 14%; also: read at 38.3 µM for the half of the compounds with a filed dose; 0% is about no effect
Numbers without * were called inactive; i = inactive; ? = inconclusive; . = no result shown; [ ] = dose if it differs, or a comment. Only some compounds are listed: those with a hit (about 21% of all), similar ones and a draw of the others. Unless noted, calls follow the shape of the dose curve; as a rule, active = well fitted curve in the direction sought with a large enough effect; inconclusive = small, poorly fitted or top-dose-only effect, or another doubt; inactive = no such curve, though single readings can be large; an effect the other way counts as inactive or inconclusive.

SMILES	Shiga toxin inh	Pf growth 48h	NS1 inh	Pf growth 96h	FBPA Giardia inh	Cycloheximide cs
O=C(O)/C=C/C(=O)Nc1ccc(NC(=O)c2ccccc2)c(Cl)c1	-10.6	80.3%	.	?	15.7%	11.8
CCOc1ccc(C(C)NC(=S)NCc2ccc(Cl)cc2)cc1 (configuration not stated)	1.3	?	3.5%	5.22µM*	-7.0%	2.3
CC(=O)Nc1ccc2nc(-c3ccc(Br)o3)[nH]c2c1	58.0*	219.6%	-7.6%	-22.8%	-28.3%	55.4*
CCCC1=C(C(=O)OCC)C(c2ccc(OC)c(CSc3ccccn3)c2)C(C#N)=C(N)O1 (configuration not stated)	-2.4	9.28µM*	-4.1%	?	-8.2%	5.0
CC(NC(=O)c1ccccc1F)c1nnc(SCC(=O)NC2=NCCS2)n1C (configuration not stated)	-4.3	14.0%	7.7%	-1.8%	-3.2%	-2.7
Cc1ccc(CNC(=O)c2ccc(N3CCC4(CC3)CC(c3ccccc3)=NO4)c([N+](=O)[O-])c2)cc1	1.9	?	-6.9%	?	-1.7%	-3.0
CC(=O)OCC(=O)[C@@]1(O)CCC2C3C[C@H](C)C4=CC(=O)C=CC4(C)C3C(O)CC21C (some centres not stated)	-2.3	-12.3%	.	-24.2%	5.1%	-1.8
Cc1ccccc1OCC(=O)Nc1cccc(C(=O)O)c1	22.0	298.8%	4.7%	-19.9%	23.0%	25.7*
Cc1cccc(NC(=O)CCC(=O)N2CCOCC2)n1	.	13.2%	.	30.9%	.	.
O=C(Nc1nccs1)C(Cl)(Cl)Cl	17.8	0.0%	-24.2%	-17.2%	0.8%	-2.0
Oc1ccc(OCc2ccccc2)cc1	.	-26.9%[12.8 µM]	.	?	-1.5%[21.7 µM]	.
COc1ccc(C2=Nn3c(nnc3-c3cccc(OC)c3)SC2)cc1	-1.2	.	.	.	3.8%	-9.4
CCOC(=O)/C(C#N)=C/C=C1/C=CC=CN1C	34.4	63.8%	-2.5%	52.4%	-16.5%	27.1*
COc1ccccc1-n1c(SCC(=O)N2CCOCC2)nc(O)cc1=O	-3.6	?	?	?	3.8%	6.0
O=C(Nc1ccc(F)cc1)c1ccccc1Oc1ccc(C(F)(F)F)cc1[N+](=O)[O-]	-9.5	10.4µM*	-33.7%	-99.4%	-1.2%	-2.7
CC[C@H](C)[C@H](NC(=O)[C@H](C)NC(=O)CNC(=O)[C@H](CCCCN)NC(=O)[C@H](CC(N)=O)NC(=O)[C@H](CO)NC(=O)CN)C(=O)N[C@H](C(=O)NCC(=O)N[C@@H](CC(C)C)C(=O)N[C@@H](CCSC)C(=O)O)[C@@H](C)CC	1.4	.	.	.	5.1%	-7.7
C=CCSc1nnc(-c2nnc(SCC=C)n2-c2ccccc2)n1-c1ccccc1	-9.8	?	0.6%	6.57µM*	-3.3%	5.8
CC1CCN(CC(=O)c2ccccc2Cl)CC1	31.0*	?	7.7%	?	2.4%	13.8
COc1ccc(NC(=O)CN(c2ccc(OC)c(Cl)c2)S(=O)(=O)c2ccccc2)cc1	.	-41.7%	9.3%	?	-6.0%	-4.8
COc1cc(-c2cc(C(=O)Nc3ccncc3)c3ccccc3n2)cc(OC)c1OC	.	8.28µM*	.	4.15µM*	.	.
Cc1c(C(=O)NCc2ccccn2)sc2nc(-c3ccccc3)cn12	19.8*	-5.2%	-94.5%	?	-0.1%	28.8*
Cc1cc(C)cc(C(=O)NC(=S)Nc2ccc(Cc3ccncc3)cc2)c1	-7.6	?	16.1%	-7.6%	-0.2%	-1.3
CCCCOc1ccc(CSCCN)cc1Cl	73.2*	37.1%	-5.1%	0.0%	-5.0%	22.8*
Cc1cc(/C=C2/C(=N)N3C(=NC2=O)SN=C3S(C)(=O)=O)c(C)n1-c1ccccc1F	60.7	83.3%	.	?	?	5.6
O=C(COC(=O)C1CCN(c2ccc(C(F)(F)F)cn2)CC1)NCc1ccc(F)cc1	.	-2.6%	.	20.3%	.	.
SMILES	Shiga toxin inh	Pf growth 48h	NS1 inh	Pf growth 96h	FBPA Giardia inh	Cycloheximide cs
CN1CCN(c2ncc3nc(-c4cc(F)cc(F)c4)c(=O)n(-c4ccccc4)c3n2)CC1	.	.	.	.	-10.5%	.
CC(C)c1ccc(CNc2ccc3c(c2)ncn3C)cc1	103.7*	17.0%	-8.7%	24.6%	15.3%	59.9*
CSc1nsc(/C=C/Nc2ccc(F)cc2)c1C#N	37.6	-22.8%	.	6.57µM*	?	10.0
CCOC(=O)C1=C(C)NC(C)=C(C(=O)OCC)C1C(=O)OCC(=O)N1CCc2ccccc21	39.1	10.4µM*	-5.6%	.	3.0%	-2.9
CCOC(=O)c1ccc(Oc2nc(NC)nc(SC)n2)cc1	-20.4	3.7µM*	-6.8%	.	8.0%	-8.1
COC(=O)c1ccc(Cn2nnc3c(=O)[nH]c(C4CCCN(S(=O)(=O)c5cccc(Cl)c5)C4)nc32)cc1 (configuration not stated)	9.8	?	4.1%	?	-4.9%	-2.7
O=C(NCCc1cccs1)C1CC(c2ccccc2[N+](=O)[O-])=NO1 (configuration not stated)	74.1*	18.3%	0.9%	39.2%	5.7%	16.4*
N=C1CCC[C@@H]1C(=S)SCCC(N)=O	.	.	2.0%	.	.	.
Nc1ccc2nc(N3CCOCC3)sc2c1	139.8*	247.5%	.	212.9%	?	41.4*
CC(C(=O)Nc1cccc(Br)c1)c1ccc([N+](=O)[O-])cc1 (configuration not stated)	9.2	10.4µM*	-83.4%	?	-9.1%	2.6
COc1cccc(-c2ccc(SCC(=O)NC3CCCCC3)nn2)c1	13.8	1.8%	-2.8%	1.9%	-0.4%	20.4*
OC(CN1CCCCC1)Cn1c2ccc(Cl)cc2c2cc(Cl)ccc21 (configuration not stated)	2.6	1.85µM*	-7.9%	?	-1.2%	-3.1
CC(C)(C)N1C(=O)[C@H]2[C@H]3[C@H](O)[C@H](O)C/C(=N/OCc4ccccc4)[C@H]3CC[C@@H]2C1=O	.	.	.	.	-2.5%[12.9 µM]	.
CC(C)(C)C1CCC(=NNC(=O)CN(c2ccccc2)S(C)(=O)=O)CC1 (configuration not stated)	89.9*	6.3%	8.2%	1.5%	-1.9%	43.0*
O=C(Nc1ccccc1)c1ccc(=O)n(Cc2cccc(Cl)c2)c1	-7.9	?	-4.5%	-2.9%	0.1%	-2.1
COc1cc2c(-c3ccc4cc[nH]c4c3)c(-c3ccsc3)oc(=O)c2cc1OC	.	?	.	2.33µM*	.	.
CCc1ccc2nc(NC(=O)c3cc(C)on3)sc2c1	95.5*	38.1%	-58.0%	-11.2%	.	53.6*
O=C(/C=C/c1ccc(Cl)c(Cl)c1)NC1=NCCS1	79.1*	20.9%	4.1%	0.0%	1.5%	34.7*
COC(=O)c1[nH]c2cc(OC)ccc2c1NC(=O)CCN1CCN(c2ccccc2)CC1	-5.9	-16.8%	0.9%	.	4.1%	1.3
Cn1c(=O)c2c(nc(CN3CCc4ccccc4C3)n2Cc2ccccc2F)n(C)c1=O	-8.2	4.65µM*	.	?	?	-1.0
CCCCCSc1nnc(-c2ccccc2NC(C)=O)c(=O)[nH]1	-6.2	3.0%	.	?	18.2%	-2.2
Cc1ccc(-c2csc(NC(=O)C3=COCCO3)n2)cc1	51.4*	131.5%	-8.4%	175.3%	-1.2%	42.0*
O=C(O)CCC(=O)NNC(=O)c1cccc(Br)c1	-12.7	4.2%	3.7%	?	0.3%	1.0
CCCC(CCC)=NNC(=O)c1ccccc1F	16.6	33.4%	.	85.2%	-7.6%	18.8
